Test results as given in the supplement of paper PMC12067093, “Discovery and optimisation of a covalent ligand for TRIM25 and its application to targeted protein ubiquitination” (Chemical Science, 2025).
Of roughly 21,000 targets only a part is listed; those with the largest changes were picked by preference.

Compound: CC1Cc2ccccc2N1C(=O)C1CCCN(C1)C(=O)CCl (mixture of isomers) [TRIM25 ligand 11 (diastereomer mixture)]
Test: probe-labelled cysteine peptide fold change vs DMSO (competition) (log2 fold change); higher = less target engagement (more negative = stronger competition)
Conditions: THP-1, incubation time: 4 h
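Further: competitive chemoproteomic profiling in live THP-1 cells with an iodoacetamide desthiobiotin (IA-DTB) probe, comparing probe-labelled peptide intensities in compound-treated cells against DMSO-treated controls.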

UniProt Q8WU76, sequence (Q8WU76 whole entry, looked up): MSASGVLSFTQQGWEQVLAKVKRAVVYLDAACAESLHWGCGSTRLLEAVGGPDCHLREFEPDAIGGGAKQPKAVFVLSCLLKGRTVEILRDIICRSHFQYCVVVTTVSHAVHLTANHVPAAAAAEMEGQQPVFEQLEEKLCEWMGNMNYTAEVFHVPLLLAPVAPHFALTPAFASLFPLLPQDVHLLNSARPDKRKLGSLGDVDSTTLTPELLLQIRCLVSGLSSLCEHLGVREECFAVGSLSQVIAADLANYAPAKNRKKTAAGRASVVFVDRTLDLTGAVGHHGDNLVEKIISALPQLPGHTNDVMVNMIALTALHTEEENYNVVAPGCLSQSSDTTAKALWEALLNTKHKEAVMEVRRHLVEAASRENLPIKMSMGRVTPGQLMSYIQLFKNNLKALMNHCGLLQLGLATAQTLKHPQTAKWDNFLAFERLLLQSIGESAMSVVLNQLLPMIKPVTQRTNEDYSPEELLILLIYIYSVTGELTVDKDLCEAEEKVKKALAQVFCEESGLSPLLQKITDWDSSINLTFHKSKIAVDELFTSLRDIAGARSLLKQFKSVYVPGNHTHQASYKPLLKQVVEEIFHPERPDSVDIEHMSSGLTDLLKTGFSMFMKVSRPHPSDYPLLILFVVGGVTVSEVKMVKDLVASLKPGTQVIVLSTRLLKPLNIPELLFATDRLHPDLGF
UniProt Q13813, sequence (Q13813 whole entry, looked up): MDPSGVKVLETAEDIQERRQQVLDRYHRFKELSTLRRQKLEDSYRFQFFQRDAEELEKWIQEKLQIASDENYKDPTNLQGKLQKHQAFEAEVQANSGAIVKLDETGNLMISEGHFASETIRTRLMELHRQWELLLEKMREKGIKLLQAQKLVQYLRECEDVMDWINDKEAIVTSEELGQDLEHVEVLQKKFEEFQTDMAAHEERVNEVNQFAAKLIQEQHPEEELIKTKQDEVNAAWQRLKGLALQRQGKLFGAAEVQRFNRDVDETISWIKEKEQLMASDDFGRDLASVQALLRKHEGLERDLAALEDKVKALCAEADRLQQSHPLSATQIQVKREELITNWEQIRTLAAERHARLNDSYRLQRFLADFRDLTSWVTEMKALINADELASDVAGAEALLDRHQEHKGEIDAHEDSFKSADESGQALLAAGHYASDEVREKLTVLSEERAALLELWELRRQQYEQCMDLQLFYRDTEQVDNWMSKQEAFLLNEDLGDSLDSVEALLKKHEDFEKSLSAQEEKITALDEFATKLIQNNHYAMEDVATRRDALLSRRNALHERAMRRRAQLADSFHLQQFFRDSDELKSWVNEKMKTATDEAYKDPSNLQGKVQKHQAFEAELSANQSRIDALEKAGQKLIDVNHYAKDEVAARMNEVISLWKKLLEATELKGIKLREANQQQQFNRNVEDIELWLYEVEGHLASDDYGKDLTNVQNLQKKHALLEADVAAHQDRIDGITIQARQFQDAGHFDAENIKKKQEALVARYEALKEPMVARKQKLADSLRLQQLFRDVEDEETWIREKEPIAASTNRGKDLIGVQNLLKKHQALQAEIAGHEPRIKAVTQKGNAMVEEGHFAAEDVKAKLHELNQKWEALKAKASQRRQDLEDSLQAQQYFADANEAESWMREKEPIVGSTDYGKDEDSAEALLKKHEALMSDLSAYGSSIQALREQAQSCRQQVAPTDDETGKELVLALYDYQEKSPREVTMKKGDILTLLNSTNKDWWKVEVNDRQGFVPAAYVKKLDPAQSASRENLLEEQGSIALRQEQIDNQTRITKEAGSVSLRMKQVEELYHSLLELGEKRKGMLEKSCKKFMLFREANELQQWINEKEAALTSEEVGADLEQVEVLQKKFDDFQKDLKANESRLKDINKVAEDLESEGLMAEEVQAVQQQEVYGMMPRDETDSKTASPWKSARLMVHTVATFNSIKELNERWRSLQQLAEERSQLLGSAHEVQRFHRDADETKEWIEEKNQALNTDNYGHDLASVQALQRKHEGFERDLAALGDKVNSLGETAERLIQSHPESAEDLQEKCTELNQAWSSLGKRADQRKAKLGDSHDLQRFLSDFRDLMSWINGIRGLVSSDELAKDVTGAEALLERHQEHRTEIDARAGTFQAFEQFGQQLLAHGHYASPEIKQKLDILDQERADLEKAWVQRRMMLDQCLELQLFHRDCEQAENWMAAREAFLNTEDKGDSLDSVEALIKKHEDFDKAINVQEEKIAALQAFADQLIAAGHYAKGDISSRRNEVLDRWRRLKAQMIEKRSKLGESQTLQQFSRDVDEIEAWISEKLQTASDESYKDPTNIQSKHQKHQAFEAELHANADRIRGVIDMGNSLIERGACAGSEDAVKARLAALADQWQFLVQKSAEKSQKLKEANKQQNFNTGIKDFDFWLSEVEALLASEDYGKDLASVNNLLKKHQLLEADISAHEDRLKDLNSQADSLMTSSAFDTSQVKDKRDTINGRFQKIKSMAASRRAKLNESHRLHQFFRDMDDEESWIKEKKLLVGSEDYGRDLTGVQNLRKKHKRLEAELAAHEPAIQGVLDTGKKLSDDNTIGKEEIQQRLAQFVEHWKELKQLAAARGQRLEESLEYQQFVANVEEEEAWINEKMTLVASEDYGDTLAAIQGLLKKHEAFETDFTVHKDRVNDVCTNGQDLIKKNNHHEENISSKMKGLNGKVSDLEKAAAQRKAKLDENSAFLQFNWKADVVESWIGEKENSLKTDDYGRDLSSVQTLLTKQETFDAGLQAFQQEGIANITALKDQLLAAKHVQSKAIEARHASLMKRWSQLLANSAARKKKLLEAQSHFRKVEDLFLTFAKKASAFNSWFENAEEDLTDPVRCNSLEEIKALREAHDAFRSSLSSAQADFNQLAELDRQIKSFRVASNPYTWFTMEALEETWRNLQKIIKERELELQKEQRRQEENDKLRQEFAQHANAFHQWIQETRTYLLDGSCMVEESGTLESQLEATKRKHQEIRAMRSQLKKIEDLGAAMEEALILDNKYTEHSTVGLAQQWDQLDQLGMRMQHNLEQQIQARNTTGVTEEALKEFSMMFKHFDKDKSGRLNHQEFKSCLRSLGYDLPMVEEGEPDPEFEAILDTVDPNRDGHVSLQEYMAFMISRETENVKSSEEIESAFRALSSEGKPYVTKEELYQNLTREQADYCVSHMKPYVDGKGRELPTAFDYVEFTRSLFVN
UniProt Q8N6T7, sequence (Q8N6T7 whole entry): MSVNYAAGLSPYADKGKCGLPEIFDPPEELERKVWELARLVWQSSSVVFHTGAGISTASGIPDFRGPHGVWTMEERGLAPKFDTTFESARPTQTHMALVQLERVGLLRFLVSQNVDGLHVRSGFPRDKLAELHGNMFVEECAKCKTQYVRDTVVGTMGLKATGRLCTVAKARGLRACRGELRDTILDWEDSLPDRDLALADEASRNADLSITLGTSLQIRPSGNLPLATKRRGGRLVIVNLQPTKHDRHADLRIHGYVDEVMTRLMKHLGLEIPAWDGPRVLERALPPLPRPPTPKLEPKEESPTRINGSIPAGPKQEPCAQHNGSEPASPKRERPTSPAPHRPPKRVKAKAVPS
UniProt Q14683, sequence (Q14683 whole entry, looked up): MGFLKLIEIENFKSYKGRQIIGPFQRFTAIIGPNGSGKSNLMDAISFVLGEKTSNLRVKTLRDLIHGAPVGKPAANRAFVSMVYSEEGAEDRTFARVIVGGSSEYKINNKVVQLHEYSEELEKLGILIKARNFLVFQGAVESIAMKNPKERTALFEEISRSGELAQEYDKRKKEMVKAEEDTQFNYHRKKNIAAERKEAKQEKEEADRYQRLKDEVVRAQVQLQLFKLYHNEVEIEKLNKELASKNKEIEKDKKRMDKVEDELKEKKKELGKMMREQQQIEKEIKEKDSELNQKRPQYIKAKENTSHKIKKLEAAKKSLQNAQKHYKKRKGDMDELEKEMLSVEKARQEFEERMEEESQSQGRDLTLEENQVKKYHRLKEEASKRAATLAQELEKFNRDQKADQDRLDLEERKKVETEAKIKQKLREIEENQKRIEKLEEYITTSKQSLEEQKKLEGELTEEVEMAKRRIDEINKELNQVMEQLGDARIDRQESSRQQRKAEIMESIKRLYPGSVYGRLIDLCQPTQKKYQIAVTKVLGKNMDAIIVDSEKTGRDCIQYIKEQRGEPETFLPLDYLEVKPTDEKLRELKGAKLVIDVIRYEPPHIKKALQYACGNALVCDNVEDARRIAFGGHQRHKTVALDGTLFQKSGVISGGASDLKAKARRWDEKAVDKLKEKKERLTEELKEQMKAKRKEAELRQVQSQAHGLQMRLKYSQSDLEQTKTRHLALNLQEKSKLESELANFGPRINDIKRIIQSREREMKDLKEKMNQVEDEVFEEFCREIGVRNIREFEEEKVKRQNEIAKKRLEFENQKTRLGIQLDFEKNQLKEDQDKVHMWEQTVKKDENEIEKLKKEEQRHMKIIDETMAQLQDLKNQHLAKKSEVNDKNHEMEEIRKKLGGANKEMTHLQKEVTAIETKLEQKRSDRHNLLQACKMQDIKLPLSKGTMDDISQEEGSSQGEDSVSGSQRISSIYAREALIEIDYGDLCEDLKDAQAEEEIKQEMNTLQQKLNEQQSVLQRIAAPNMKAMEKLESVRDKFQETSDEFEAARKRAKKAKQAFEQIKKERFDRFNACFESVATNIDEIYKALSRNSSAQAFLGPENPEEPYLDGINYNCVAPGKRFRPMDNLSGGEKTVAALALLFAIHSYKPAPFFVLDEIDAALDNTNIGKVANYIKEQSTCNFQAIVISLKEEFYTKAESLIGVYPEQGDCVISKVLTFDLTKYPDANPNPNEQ
UniProt O95149, sequence (O95149 whole entry, looked up): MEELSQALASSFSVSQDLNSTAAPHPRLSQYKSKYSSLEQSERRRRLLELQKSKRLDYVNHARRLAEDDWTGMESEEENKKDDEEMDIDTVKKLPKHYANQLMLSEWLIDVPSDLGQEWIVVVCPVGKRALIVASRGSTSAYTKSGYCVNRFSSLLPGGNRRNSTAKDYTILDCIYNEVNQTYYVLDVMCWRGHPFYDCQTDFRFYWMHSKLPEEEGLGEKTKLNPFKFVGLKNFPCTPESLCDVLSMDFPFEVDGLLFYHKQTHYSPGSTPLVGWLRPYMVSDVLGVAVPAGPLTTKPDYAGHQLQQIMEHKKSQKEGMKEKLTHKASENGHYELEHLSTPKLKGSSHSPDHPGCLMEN

Target	probe-labelled cysteine peptide fold change (10 µM)	probe-labelled cysteine peptide fold change (50 µM)
SMU1_Q2TAY7_416_NPEHFVVCNR (UniProt Q2TAY7)	-0.00322	0.0655
SPTAN1_Q13813_1622_GACAGSEDAVK (UniProt Q13813)	-0.135	-0.00186
SFMBT2_Q5VUG0_796_CPPTKPEGTEDTKQEEEERLVLESNPLEWTVTDVVR (UniProt Q5VUG0)	-0.043	-0.0391
RRP12_Q5JTH9_673_GCQAEADRAEVSR (UniProt Q5JTH9)	0.0652	-0.00566
SCFD2_Q8WU76_507_ALAQVFCEESGLSPLLQK (UniProt Q8WU76)	0.0961	0.0426
SERBP1_Q8NC51_11_PGHLQEGFGCVVTNRFDQLFDDESDPFEVLK (UniProt Q8NC51)	-0.323	-0.648
SEC23B_Q15437_40_MVVPLACLLTPLK (UniProt Q15437)	-0.0615	-0.0659
SNRNP40_Q96DI7_72_CSSLQAPIMLLSGHEGEVYCCK (UniProt Q96DI7)	0.165	0.0428
RPP40_O75818_49_VSFLIPECGILSEELK (UniProt O75818)	0.101	0.161
RRM1_P23921_218_WFTHASPTLFNAGTNRPQLSSCFLLSMKDDSIEGIYDTLK (UniProt P23921)	0.111	0.0345
RUBCNL_Q9H714_641_QCFQSSECPR (UniProt Q9H714)	0.144	0.15
RRP12_Q5JTH9_102_SSGTFLSGLSDCTNVTFSK (UniProt Q5JTH9)	0.0888	0.0733
SERPINF2_P08697_152_LCQDLGPGAFR (UniProt P08697)	0.591	0.7
RPS2_P15880_222_KLLMMAGIDDCYTSAR (UniProt P15880)	-0.59	-0.607
RPS6KA1_Q15418_432_ETIGVGSYSECKR (UniProt Q15418)	0.185	-0.833
RPS5_P46782_155_VNQAIWLLCTGAR (UniProt P46782)	0.00589	0.118
SEC23A_Q15436_88_LWACNFCYQR (UniProt Q15436)	0.0643	0.249
SEC24C_P53992_493_RVDAYDRPELSLGSYEFLATVDYCK (UniProt P53992)	-0.123	0.0859
SLC7A6OS_Q96CW6_62_AAENNVFHLVATVCSQEEPVQPLLR (UniProt Q96CW6)	-0.0977	-0.671

Target	probe-labelled cysteine peptide fold change (10 µM)	probe-labelled cysteine peptide fold change (50 µM)
RUVBL2_Q9Y230_227_FVQCPDGELQK (UniProt Q9Y230)	0.151	-0.0879
SESN1_Q9Y6P5_286_QLQECRDEEEASQEEMASR (UniProt Q9Y6P5)	-0.00479	-0.0495
SF1_Q15637_282+292_CGGAGHIASDCK (UniProt Q15637)	-0.0927	-0.0122
SNX18_Q96RF0-2_570_CNTISFATLAEIHHFHQIR (UniProt Q96RF0)	0.155	0.111
SCAF11_Q99590_566_VYQPVSCPLSDLSENVESVVNEEK (UniProt Q99590)	-0.0494	-0.138
RSBN1_Q5VWQ0_282_EVQTVCAGLTR (UniProt Q5VWQ0)	0.00457	-0.119
SAMD9_Q5K651_975+979_TEVIECGNYCGVR (UniProt Q5K651)	0.388	0.22
SPATA5_Q8NB90_459_HPSIIFIDELDALCPK (UniProt Q8NB90)	-0.0102	-0.321
SEPT9_Q9UHD8_531_WGTIEVENTTHCEFAYLR (UniProt Q9UHD8)	0.0123	-0.0856
SLC35B1_P78383_119_SCKPIPVMLLGVTLLK (UniProt P78383)	-0.942	0.0401
SIRT6_Q8N6T7_141_LAELHGNMFVEECAK (UniProt Q8N6T7)	0.087	0.00561
SMU1_Q2TAY7_219_SHVECAR (UniProt Q2TAY7)	0.194	0.11
SNRPC_P09234_25_KTHCSGR (UniProt P09234)	-0.332	-0.766
SRCAP_Q6ZRS2_1926_IFQLSEAHGALAPVYGTEVLDFCTLPQPVASPIGPR (UniProt Q6ZRS2)	0.683	0.741
SMC1A_Q14683_781_MNQVEDEVFEEFCR (UniProt Q14683)	0.0344	0.0302
SNRPD2_P62316_63_AFDRHCNMVLENVK (UniProt P62316)	-0.388	-0.34
SNUPN_O95149_199_GHPFYDCQTDFR (UniProt O95149)	0.47	0.00215
SIL1_Q9H173_408_VLQTLGVLLTTCR (UniProt Q9H173)	0.0793	0.848
SRGAP2_O75044_486_TDCSLAR (UniProt O75044)	-0.0891	-0.197
